# Bioassay records (PubChem BioAssay)
# aSyn rescue = inhibitors of alpha-synuclein toxicity in yeast; Yeast expressing alpha-synuclein, growth rescue, BacTiter-Glo, 24 h; Potency, µM (series often up to 46.1 µM), for the others: at the top dose growth rescue (activation), usual class: activators; 370,000 compounds, 0.14% hits; AID 652106; also: % of control where 0% means no effect; nearly all actives have a fitted effect of over 65% in size
#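 Galactose-induced alpha-syn yeast (OD600=0.02, raffinose-pregrown) + pinned cpd, 24 hr, 30 deg C; growth by BacTiter-Glo luminescence. Growth restoration scores as activation.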
# FUS yeast rescue = suppressors of FUS proteinopathy in yeast. S. cerevisiae FUS-expressing, growth rescue, OD600, 24 h. Potency, µM (titrated, usually from 76.6 µM), hits mostly activators. 390,000 compounds, 0.24% hits. AID 1347120;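 also: plate controls were DMSO vehicle for no effect and reference control for full effect; nearly all actives have a fitted effect of over 55% in size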
#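 Toxicity suppression screen in FUS-yeast. Cells induced with 2% galactose, starting OD 0.005, treated 24hr at 30C with compounds at multiple final concentrations; growth by OD600.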
# Abeta yeast res = compounds reversing amyloid beta toxicity in yeast | 410,000 compounds, 0.063% hits | yeast expressing A-beta42, growth rescue, OD600, 48 h; response scale: 0% DMSO, 100% iron-clioquinol control | AID 1347071 | Potency, µM (doses to about 46.1 µM), actives largely listed as activators; also: nearly all actives have a fitted effect of over 55% in size
#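 Yeast A-beta toxicity model in growth medium with pinned compounds, 48 h at 30 C; growth read as absorbance at 600 nm. Normalized to FeCl3/clioquinol equimolar mix (positive) and DMSO (negative).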
# TDP-43 yeast inh = rescues yeast growth from TDP-43 toxicity; Potency, µM (doses to about 46.1 µM), for inactives: at the highest dose growth rescue (activation), actives largely listed as activators; 410,000 compounds, 1.8% hits; TDP-43 expressing yeast growth rescue, BacTiter-Glo, 24 h; AID 652104; also: % of control where 0% means no effect; nearly all actives have a fitted effect of over 50% in size
#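 Luminescence from BacTiter-Glo reports growth of TDP-43-expressing yeast after 24 hr at 30 deg C with compound. Cells were raffinose-pregrown to mid-log, then seeded in galactose medium at OD600=0.02.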
# The depositor's hits bear a star; i = inactive; u = inconclusive; x = not tested or not shown; [ ] = remark or other dose. In the library only some 2.1% were active in any assay of this set; here they are far more common. Calls follow the shape of the dose curve; as a rule, active = well fitted curve in the direction sought with a large enough effect; inconclusive = small, poorly fitted or top-dose-only effect, or another doubt; inactive = no such curve, though single readings can be large; an effect the other way counts as inactive or inconclusive. Potency is read from the fitted curve at half-maximal effect.
SMILES,aSyn rescue,FUS yeast rescue,Abeta yeast res,TDP-43 yeast inh
CCCCN1C(C(=O)c2ccccc2)=C(OC(C)=O)c2ccccc2S1(=O)=O,x,i,i,4%
Cc1sc(NC(=O)c2ccco2)c(C(c2cccnc2)N2CCN(c3ccc(F)cc3)CC2)c1C (stereo unspecified),u,u,i,25µM*
Cc1ccccc1S(=O)(=O)Nc1nc2ccccc2nc1N1CCOCC1,4%,i,i,18µM*
Cc1cccc(OCCn2c(=O)n(C)c3ccccc32)c1,22µM*,i,i,u
CN(C)S(=O)(=O)c1cccc(C(=O)N/N=C\c2cccc(C#N)c2)c1,x,i,x,x
CSc1nnc2c(n1)c(C)nn2-c1cccc(C)c1,-9%,i,i,13µM*
CN1[C@@H](Cc2ccccc2)COc2cccc(F)c2S1(=O)=O,x,i,x,x
Clc1ncnc2c1oc1ccccc12,-4%,i,i,18%
COc1ccc(NS(=O)(=O)c2cc(NC(=O)CCNC(C)=O)ccc2N2CCCCC2)cc1,1%[1.84 µM],32µM*,i,1%
CC(C)c1nc2scc(-c3ccc(Cl)cc3)c2c(=O)n1N,14%,i,i,14µM*
O=C(Oc1ccc(C(=S)N2CCOCC2)cc1)c1cc([N+](=O)[O-])cc([N+](=O)[O-])c1,2%,i,i,-9%
CCCCc1ccc(NC(=O)COCC)cc1,-1%,i,i,0%
Cc1ccc(S(=O)(=O)N(C)C[C@@H]2OCCCC[C@@H](C)Oc3ccc(NS(=O)(=O)c4c(C)noc4C)cc3C(=O)N([C@H](C)CO)C[C@@H]2C)cc1,3%,16µM*,i,11%
Clc1cccc(Nc2nc(-c3ccncc3)cs2)c1,3%,i,i,13µM*
c1ccc2cc(Cn3ccc4ccc(-c5ccc6cc[nH]c6c5)cc43)ccc2c1,x,i,x,x
O=C(O)Cc1ccc(NC(=S)Nc2ccc(Br)cc2Cl)cc1,12%,i,i,35µM*
Cc1cccc(N2CCN(C(=O)c3nn(C)c4c3CSc3ccccc3-4)CC2C)c1 (stereo unspecified),x,i,i,28%
Cc1ccc(Cc2c(-c3ccc(C)cc3)nc3c(C)cc(Br)cn23)cc1,13%,i,i,6%
CCOC(=O)CCCCCC(=O)Nc1ccc2c(c1)C(=O)N([C@@H](C)CO)C[C@H](C)[C@H](CN(C)C(=O)Nc1ccc(F)cc1)OCCCC[C@H](C)O2,0%,22µM*,i,27%
Cn1c(=O)c(-c2cccc(Cl)c2)c(O)c2ccccc21,7%,i,i,11µM*
Fc1ccc(Br)cc1C1C=C(c2cccnc2)Nc2ncnn21 (stereo unspecified),1%,i,i,25µM*
Cc1ccc(SCc2nc(N)nc(Nc3ccccc3C)n2)cc1C,2%,u,i,18µM*
CNC(=O)c1ccccc1Nc1ccc(SC(F)F)cc1,-29%,i,i,22µM*
Cc1ccccc1-c1cccc([C@@H]2C[C@H]3[C@H](CON3C)CN2Cc2cc(Cl)cc(Cl)c2)c1,-1%,i,i,20µM*
Cc1ccc(C)c(NC(=S)NC(=O)c2cncc(Br)c2)c1,-4%,i,u,11µM*
SMILES,aSyn rescue,FUS yeast rescue,Abeta yeast res,TDP-43 yeast inh
N#Cc1ccccc1OCC(=O)Nc1ccc2c(c1)OCCO2,3%,x,i,u
CCOC(=O)[C@]12CCCC=C1N(CCCOC)C(=O)[C@@H]2CC(=O)NCc1cccs1,x,i,x,x
Cc1ccc(Cc2c(-c3ccc(Br)cc3)nc3ccc(Cl)cn23)cc1,0%,i,i,26%
O=C(Cc1cnn(-c2ccccc2)c1)c1ccc(O)c(O)c1O,u,x,u,35µM*
CCn1c(/C=C/c2ccc(O)c(O)c2)nc2ccccc2c1=O,-2%,i,i,6%
COc1ccc(Cl)cc1N(C)c1nc(N2CCN(S(=O)(=O)c3ccc(C)cc3)CC2)c2ccccc2n1,0%,x,x,x
Cc1ccc(CSc2nnc(-c3ccccn3)n2Cc2cccs2)cc1,12%,u,i,35µM*
N#Cc1ccc(C(C(=O)NCc2ccccc2)n2c(=O)c(-c3cc4ccccc4[nH]3)nc3ccccc32)cc1 (stereo unspecified),6%,u,i,u
CNS(=O)(=O)/C=C/c1ccccc1CCNC(=O)OC(C)(C)C,x,i,x,x
COC(=O)CCCn1c(C)cc(C(=O)CCl)c1C,-35%,i,i,20µM*
Cc1ccc(CN2C(=O)C(=O)c3cc(Br)cc(C)c32)cc1,x,i,i,u
Cc1nc([N+](=O)[O-])c(Br)n1CC(=O)c1ccccc1,14%,i,i[9.22 µM],16%
COc1ccc(OC)c2sc(N3CCN(C(=O)c4ccco4)CC3)nc12,x,i,i,13%
O=[N+]([O-])c1ccc(N2CCN(C(=S)NCc3ccc(Cl)cc3)CC2)cc1,23%,i,5.6µM*,u
COc1ccccc1Nc1ncnc2c1nc1n2CCCCC1,x,i,i,12%
O=C(Nc1ccccc1)N1CCN(c2ccc(F)cc2)CC1,0%,i,i,6%
CCOc1ccccc1N(CC)C(=O)c1cc2c(=O)n(CC)c3ccccc3c2s1,x,32µM*,i,12%
CC1=C(C(=O)N(C(C)C)C(C)C)CC(CC(=O)NCc2cccc3ccccc23)C(=O)N1Cc1ccc(C(C)(C)C)cc1 (stereo unspecified),u,6.3µM*,i,5%
Cc1cccc2sc(N(Cc3cccnc3)C(=O)c3ccco3)nc12,x,i,i,18µM*
O=C(N[C@@H]1C/C=C\C[C@H](CC(=O)N(CCO)Cc2ccccc2)C(=O)N[C@@H](Cc2c[nH]c3ccccc23)COC1=O)OCC1c2ccccc2-c2ccccc21,2%,u,i,24%
COc1ccc(OC)c(-c2csc(NC(=O)Cc3ccc(F)cc3)n2)c1,5%,i,i,14µM*
COCCNC(=O)c1ccccc1NS(=O)(=O)c1ccc(Br)s1,2%,i,i,-22%
O=C(NCCc1ccccc1)c1ccc(CS(=O)(=O)c2ccc(Cl)cc2)o1,-5%,i,i,3%
CC(=O)CC[C@H]1CC[C@]2(CCCN(C(=O)C(C)(C)C)C2)O1,x,i,x,x
CCCCCCCCN1C(=O)[C@H](CC(=O)NCc2ccc(OC)c(OC)c2)C[C@@]2(C(=O)OC)CC(C)(C)CC=C12,u,u,i,22µM*
SMILES,aSyn rescue,FUS yeast rescue,Abeta yeast res,TDP-43 yeast inh
O=C(/C=C/c1c(F)cccc1Cl)c1ccc(F)cc1,-14%,i,i,5%
Clc1ccc2nc(-c3ccccc3)c(Cc3ccccc3)n2c1,-22%,i,i,0%
O=C(OCCOc1cccc(Cl)c1)c1ccc2ncsc2c1,1%,i,i,14µM*
Cc1cc(C)c(NS(=O)(=O)c2ccc3c(c2)CC(C)N3C(=O)C2CCC2)c(C)c1 (stereo unspecified),x,u,i,11µM*
CN(C)c1ccc(/C=C/c2ccnc3ccc([N+](=O)[O-])cc23)cc1,1%,x,x,x
N#C/C(=C/c1ccc(N2CCCCC2)cc1)c1cccc(F)c1,-3%,i,i,20%
O=C(COC(=O)/C=C/c1ccc(Cl)c(Cl)c1)NC1CCCC1,-13%[1.84 µM],i,i,10µM*
